About 83,000 compounds went through this panel and 20% of them were active in at least one assay; those are over-represented in the sample as a whole.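 Testing used 96-well plates and a 48-hour single-concentration exposure. Example: -40 means 40% of the starting cells died.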 Unmarked numbers belong to inactive results. Calls of active or inactive are those of the source. Rule for the calls: active = growth percent below 10; inactive = the rest.

The test system of one assay is PC-3 prostate. Description: NCI-60 one-dose screen, 48 h (100 = growth as untreated, 0 = no growth, -100 = all killed). Conditions: 10 µM unless noted.
With `Cc1ccc(C(=O)Nc2ccc(CN3CCN(C)CC3)c(C(F)(F)F)c2)cc1C#Cc1cncc2ncccc12`, the growth was -69.3% (active).

As for `O=C(Nc1ccc(-n2cc(-c3ccncc3)c(-c3ccc(Cl)c(O)c3)n2)cc1)c1cc(C(F)(F)F)cc(C(F)(F)F)c1`, the growth was 72.1%.

For `CCCCCCCCCC(C)NC(=O)CCl` (configuration not stated), the growth was 94.5%.

For `COc1ccc(C(=O)CN2C(=O)NC(c3ccccc3)(c3ccccc3)C2=O)cc1`, the growth is 95%.

For `CCCCCCCCC(=O)Nc1ccc(O)cc1`, the growth was 83.2%.

For the compound `COc1ccc(-c2nc(SCC(C)C)nc(Nc3ccccc3)c2C#N)cc1`, the growth was 86.9%.

Regarding `N#Cc1ccc(NC2c3ccccc3CC2O)cc1` (configuration not stated), the growth is 98.8%.

For `N#CCCCCCCCCCCC#N`, the growth was 95.8%.

As for `CCOC(=O)c1ccc2n1CCCc1cnc(NC(C)=O)nc1-2`, the growth was 93.1%.

Turning to `O=C(/C(Br)=C/c1ccccc1)c1ccccc1`, the growth was 87.8%.

Consider `COc1ccc2c(N)ncc(C#Cc3cc(C(=O)Nc4ccc(CN5CCN(C)CC5)c(C(F)(F)F)c4)cnc3C)c2c1`, for which the growth is -69.4% (active).

As for `CCCCCCCCCCCC(=O)OC(C)C(=O)Nc1ccccc1` (configuration not stated), the growth was 90.3%.

In the next assay the test system is SK-MEL-5 melanoma. The description is as above. Conditions: 10 µM unless noted.
In the case of `COc1ccccc1Cn1cc2c(c1)-c1oncc1CC2`, the growth was 18%.

Turning to `CC1=NN(c2cccc(Cl)c2)C(=O)/C1=C\c1cn(-c2nc(N3CCOCC3)nc(N3CCOCC3)n2)c2ccccc12`, the growth is 101%.

`NC(=O)c1c(Nc2ccccc2)nn2cc(-c3nc4ccccc4s3)c(N)nc12`: the growth is 97.3%.

Regarding `COc1cc(/C(=C2/O[C@@H]([C@H]3COC(C)(C)O3)[C@H]3OC(C)(C)O[C@@H]23)c2ccc3c(c2)OCO3)cc(OC)c1OC`, the growth is 71.2%.

For the compound `O=C(N/N=C/c1coc2ccccc2c1=O)c1cc2oc(-c3ccccc3)cc2[nH]1`, the growth is 84%.

Consider `CCCCCCC(=O)C(C)C`, for which the growth is 101%.

For `O=C1c2cc([N+](=O)[O-])ccc2-c2cc(Cl)c(NC(=O)C(F)(F)F)cc21`, the growth is 100%.

Regarding `N=C(c1ccccc1)N(Cc1ccccc1)Cc1ccccc1`, the growth is 104%.

As to `CSCc1ncc(-c2ccc(C(F)(F)F)cc2)c(NC2CCCCCC2)n1`, the growth is 78.6% [25 µM].

In the case of `O=C(Nc1cccc(Cn2c(=O)[nH]c3ccc(Oc4ncccn4)cc3c2=O)c1)c1ccc(Cl)cc1`, the growth is 12.6%.

Turning to `CC[C@H](Nc1ncnc2nc[nH]c12)c1nc2cccc(NCc3ccc(C(=O)NO)o3)c2c(=O)n1-c1ccccc1`, the growth is 101%.

With `CCCCCCCCCC[N+](C)(C)N`, the growth was 96.7%.

With `C=C(C)C(C(=O)OCC)(C(=O)OCC)C(C)C`, the growth is 98.3%.

With `COC1=CC(c2ccc[nH]2)=N/C1=C\c1[nH]c(C)c(C(=O)CCCCC(=O)NC(C)(C)C)c1C`, the growth is 50.8%.

With `COc1ccc(NC(=O)/C=C(C)/C=C/C=C(C)/C=C/C2=C(C)CCCC2(C)C)cc1`, the growth is 110%.

On to `CCCCCCCCc1ccc(OCCOCC[N+](C)(C)CC)cc1` (tested in a mixture with another compound), for which the growth is -52.3% (active).

In the case of `COc1cc2c(cc1OC)C(Cc1cc(OC)c(OC)cc1[N+](=O)[O-])=NCC2`, the growth was 93.6%.

Take `O=C1CCNC1`: the growth is 104%.

Consider `COc1ccc(-c2nnc(SCC(=O)Nc3ccc(C(=O)/C=C/c4cc(OC)c(OC)c(OC)c4)cc3)n2-c2ccccc2)cc1OC`, for which the growth was -14.6% [100 µM] (active).

`Cc1ccc(S(=O)(=O)Nc2cccc(Cn3c(=O)[nH]c4ccc(Oc5ncccn5)cc4c3=O)c2)cc1`: the growth was 53.8%.

Regarding `CCCCCCCCCCC(C[N+](C)(C)C/C=C/c1ccccc1)C(O)c1ccccc1` (configuration not stated), the growth is 30.6%.

Take `COc1ccc(/C=C2\CCCC3=C2N=C2SC=NN2C3c2ccc(OC)c(OC)c2)cc1OC` (configuration not stated): the growth is 30.8%.

`COc1cc(CCNc2cnc3cc(N)cc(N)c3n2)cc(OC)c1`: the growth was 103%.

On to `O=C(CCl)c1ccc2c(c1)CCCC2`, for which the growth was 106%.

Take `Cc1ccc(C(=O)Nc2ccc(CN3CCN(C)CC3)c(C(F)(F)F)c2)cc1C#Cc1cnc(N)c2ccc(F)cc12`: the growth was -96% (active).

As to `O=C(Nc1ccc(-n2cc(-c3ccncc3)c(-c3ccc(Cl)c(O)c3)n2)cc1)c1cc(C(F)(F)F)cc(C(F)(F)F)c1`, the growth is 55.8%.

In the case of `CCCCCCCCCC(C)NC(=O)CCl` (configuration not stated), the growth was 97.5%.

On to `CCCCCCCCC(=O)Nc1ccc(O)cc1`, for which the growth was 96.7%.

With `COc1ccc(-c2nc(SCC(C)C)nc(Nc3ccccc3)c2C#N)cc1`, the growth is 96.7%.

Regarding `N#Cc1ccc(NC2c3ccccc3CC2O)cc1` (configuration not stated), the growth is 102%.

In the case of `N#CCCCCCCCCCCC#N`, the growth is 110%.

In the case of `CCOC(=O)c1ccc2n1CCCc1cnc(NC(C)=O)nc1-2`, the growth is 100%.

As for `O=C(/C(Br)=C/c1ccccc1)c1ccccc1`, the growth was 84.9%.

Turning to `COc1ccc2c(N)ncc(C#Cc3cc(C(=O)Nc4ccc(CN5CCN(C)CC5)c(C(F)(F)F)c4)cnc3C)c2c1`, the growth is -51.4% (active).

As for `CCCCCCCCCCCC(=O)OC(C)C(=O)Nc1ccccc1` (configuration not stated), the growth was 118%.

Source of the values: PubChem BioAssay (NCI).
